# Screening data (PubChem BioAssay)
# This excerpt belongs to a sample that is enriched for hits.
# DT40 TDP1 CPT: growth inhibition of DT40 Tdp1-/-;hTDP1 cells with camptothecin (screen for TDP1 inhibitors). Potency, µM (titrated, usually from 46.2 µM), hits mostly inhibitors. chicken DT40 Tdp1-/-;hTDP1 cells + 20 nM CPT, ATP luminescence, 48 h. hit rate 12% among 420,000. AID 686979; also: nearly all actives have a fitted effect of over 55% in size
#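 Chicken DT40 Tdp1-/- cells stably complemented with human TDP1 were seeded at 400 cells/well in medium containing 20 nM camptothecin, exposed to pin-transferred compounds, and grown at 37 °C for at least 48 hr. Viability was read as ATP luminescence.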
# IL-1B inflam inh: inhibitors of inflammasome signaling (IL-1 beta secretion). hit rate 4.7% among 360,000. AID 743279. THP-1 LPS/ATP IL-1B secretion, AlphaLISA, 16 h; stronger effect = lower value. activity change, % at 57.5 µM; in the data active = activity change below about -50%; inconclusive = mostly about -30% to -49%
#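 Secreted IL-1B measured by AlphaLISA bead assay after 16 h compound exposure of THP-1 cells; compounds (final up to 57.5 uM) added 1 h before LPS (250 ng/mL) and ATP (1.25 mM) stimulation; lower signal means less secretion.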
# HT1080 IDH1KD tx: HT-1080 IDH1 knockdown cell toxicity (counter line); Potency, µM (doses to about 46.1 µM), most hits filed as cytotoxic; hit rate 2% among 360,000; HT-1080 IDH1 knockdown viability, ATP luminescence, 48 h
#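 After a 2 h attachment period, IDH1KD HT-1080 cells took pin-transferred compound for 48 h at 37 °C; ATP-based luminescence after 10 min room-temperature reagent incubation reported viability.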
# 12-LOX inh: blocks human arachidonate 12S-lipoxygenase; purified 12hLO, xylenol orange hydroperoxide absorbance; Potency, µM (series often up to 108 µM), hits mostly inhibitors; hit rate 1.1% among 580,000
# Target sequence (P18054 whole entry, looked up): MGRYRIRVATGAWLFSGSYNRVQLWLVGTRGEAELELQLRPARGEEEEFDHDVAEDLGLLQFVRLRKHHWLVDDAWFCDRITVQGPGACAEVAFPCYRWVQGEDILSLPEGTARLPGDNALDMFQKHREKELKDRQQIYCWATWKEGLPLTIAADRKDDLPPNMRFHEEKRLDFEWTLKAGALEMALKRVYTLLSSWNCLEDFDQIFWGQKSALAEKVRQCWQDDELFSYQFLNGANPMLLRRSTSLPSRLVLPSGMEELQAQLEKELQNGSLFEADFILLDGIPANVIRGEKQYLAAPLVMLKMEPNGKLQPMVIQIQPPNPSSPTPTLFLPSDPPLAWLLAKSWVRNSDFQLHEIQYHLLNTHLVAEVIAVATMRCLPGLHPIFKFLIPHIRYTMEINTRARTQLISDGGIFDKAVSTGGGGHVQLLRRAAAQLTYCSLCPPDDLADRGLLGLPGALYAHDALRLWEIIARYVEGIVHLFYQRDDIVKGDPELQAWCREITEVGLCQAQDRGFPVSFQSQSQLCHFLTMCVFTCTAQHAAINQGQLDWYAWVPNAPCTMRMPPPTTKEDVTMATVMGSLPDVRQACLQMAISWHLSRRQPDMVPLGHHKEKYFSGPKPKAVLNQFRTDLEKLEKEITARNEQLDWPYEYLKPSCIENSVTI
#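 Hydroperoxide product was detected by ferrous iron/xylenol orange as the 573 to 405 nm absorbance ratio. Arachidonic acid at 40 uM (final) was turned over for 30 min at room temperature by 150 nM human 12hLO, pH 7.0 Hepes buffer, after 15 min compound preincubation.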
# DT40 TDP1 no CPT: qHTS for Inhibitors of human tyrosyl-DNA phosphodiesterase 1 (TDP1): qHTS in cells in absence of CPT; hit rate 15% among 420,000; Potency, µM (top dose mostly 46.2 µM), hits mostly inhibitors; DT40 Tdp1-/- hTDP1 cells, no CPT, ATP luminescence, 48 h; also: nearly all actives have a fitted effect of over 55% in size
#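 Chicken DT40 Tdp1-/- cells stably complemented with human TDP1 were seeded at 400 cells/well with DMSO in place of 20 nM camptothecin. After compound pinning, cells grew at least 48 hr at 37 °C; viability read by CellTiter-Glo luminescence.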
# HT1080NT lethal: kills 2HG-producing HT-1080-NT fibrosarcoma cells; AID 686970; hit rate 1.6% among 360,000; Potency, µM (titrated, usually from 46.1 µM), actives largely listed as cytotoxic; HT-1080-NT fibrosarcoma viability, CellTiter-Glo ATP luminescence, 48 h;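 also: NT is the 2HG producing partner of a matched IDH1 knockdown line; nearly all actives have a fitted effect of over 55% in size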
#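 Toxicity toward the 2HG-producing NT line was scored as %Activity, normalised to DMSO and no-cell wells, from CellTiter-Glo luminescence after 48 hours' treatment.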
# Numbers stand for hits; i = inactive; ? = inconclusive; nt = no result given; [ ] = remark or other dose. Unless noted, calls follow the shape of the dose curve; as a rule, active = well fitted curve in the direction sought with a large enough effect; inconclusive = small, poorly fitted or top-dose-only effect, or another doubt; inactive = no such curve, though single readings can be large; an effect the other way counts as inactive or inconclusive.
SMILES,DT40 TDP1 CPT,IL-1B inflam inh,HT1080 IDH1KD tx,12-LOX inh,DT40 TDP1 no CPT,HT1080NT lethal
CCCCCCCCOC(=O)C[N+](C)(C)C/C=C(/C)Cl,16µM,i,i,i,10µM,i
O=C(O)C(c1c[nH]c2cc(Cl)ccc12)N1CCN(C(c2ccccc2)c2ccccc2)CC1 (configuration not stated),nt,nt,nt,7.9µM,nt,nt
Cc1cc2ccccc2n1CCNC(=O)C(C)Oc1ccccc1 (configuration not stated),23.1µM,i,i,i,i,i
Nc1cc2nc3ccccc3oc-2cc1=O,2.1µM,i,?,i,1.8µM,?
CCOC(=O)C1=C[C@@H](C(C)(C)C)N(S(=O)(=O)c2ccc(C)cc2)[C@H]1c1ccc(F)cc1,18.4µM,i,?,i,23.1µM,i
O=C(C[C@H]1C/C=C\CC[C@H](Cc2ccc(F)cc2)C(=O)O[C@@H](c2ccccc2)CNC1=O)N[C@@H](CO)Cc1ccccc1,?,i,?,i,?,?
COCCNc1cc(-c2cccc(C(F)(F)F)c2)nc2c(C)noc12,nt,nt,nt,i,nt,nt
O=C(Nc1ccon1)[C@@H]1C[C@@H](c2ccc(F)cc2)N(Cc2ccccc2)C1,nt,nt,nt,i,nt,nt
Cc1cc(C)c(S(=O)(=O)N2CCCCC2CCNC(=O)C(=O)NCC2CCCO2)c(C)c1 (configuration not stated),?,i,i,i,?,i
CCN(C(=O)CSc1nnc(-c2cc(OC)c(OC)c(OC)c2)o1)c1ccccc1,15µM,nt,nt,i,5.8µM,nt
C#CC(C)(CC)NC(=O)/C=C/c1cc(OC)c(OC)c(OC)c1 (configuration not stated),nt,nt,nt,i,nt,nt
CC(=O)C1=CCC(c2ccccc2)N(S(=O)(=O)c2ccccc2C)C1 (configuration not stated),?,i,i,i,21µM,i
Cc1ccc(C)c(NC(=O)c2nc(-c3ccccc3)n(-c3ccccc3)n2)c1,?,?,i,i,?,i
O=C(Nc1oc2ccccc2c(=O)c1-c1ccc(F)cc1)c1cccs1,nt,nt,nt,i,nt,nt
Fc1ccc(Nc2cccc3nccnc23)cc1,i,i,i,i,i,i
CCOc1ccc(S(=O)(=O)N2CCN=C2c2ccccc2)c(C)c1C,16µM,i,i,i,23µM,i
Cc1ccc(S(=O)(=O)CC(=O)Nc2ccc3nc(C)sc3c2)cc1,i,i,i,i,i,i
COc1ccc(NS(=O)(=O)c2cc([N+](=O)[O-])ccc2NN=Cc2ccccc2OCC(=O)O)cc1,i,i,i,?,i,i
Cn1c(=O)c2c(ncn2CC(=O)OCCCC(=O)c2ccc(Br)cc2)n(C)c1=O,18µM,i,i,i,6.5µM,i
O=C(Nc1nc(-c2cc3ccccc3o2)cs1)c1ccc(S(=O)(=O)N2CCCC2)cc1,16µM,i,?,i,2.3µM,i
Cc1ccc(N(C)C(=O)c2cc(S(=O)(=O)N3CCc4ccccc43)cn2C)cc1,?,i,i,i,?,i
O=C(Nc1nc(-c2cccs2)cs1)c1ccc(Cl)cc1,26µM,i,?,?,15µM,?
COc1cccc(CNC(=O)C(=O)N2CCC3(CC2)OCCN3S(=O)(=O)c2ccc(C)cc2)c1,i,i,i,i,i,i
COc1ccc(OCc2cc(C(=O)N3CCCC(CO)C3)no2)c2ccccc12 (configuration not stated),?,i,i,?,15µM,i
CC12CC3CC(C)(C1)CC(C(=O)NC(=S)N1CCCCC1)(C3)C2,?,i,i[9.24 µM],25µM,?,?
SMILES,DT40 TDP1 CPT,IL-1B inflam inh,HT1080 IDH1KD tx,12-LOX inh,DT40 TDP1 no CPT,HT1080NT lethal
CCCCCNc1nc2ccccc2nc1NS(=O)(=O)c1cccc(Cl)c1,nt,nt,nt,i,nt,nt
CCOC(=O)c1cc2c(ccn2C)n1CC(=O)N1CCC(Cc2ccccc2)CC1,23µM,-74,i,?,18µM,i
CC(C)c1ccc(NC(=O)c2cnn3c(C(F)F)cc(-c4ccccc4)nc23)cc1,?,nt,nt,i,?,nt
COc1ccc(-c2noc(C3CCCN(C(=O)CCc4ccccc4)C3)n2)cc1 (configuration not stated),17.8µM,i,i,i,?,i
CCN(C(=O)CSc1nc2ccccc2n1Cc1ccc(C(=O)OC)cc1)c1ccccc1,21µM,nt,nt,i,13µM,nt
O=C1c2ccccc2N2C(=O)c3ccccc3C2N1O (configuration not stated),i,i,i,i,i,i
CCOC(=O)CCN(CC1CC1)C(=O)c1ccc(C)s1,nt,nt,nt,i,nt,nt
COc1ccc(/C=N/S(=O)(=O)c2ccc(C)cc2)cc1,i,i,i,i,i,i
COc1c(C)cc(Br)cc1C(=O)NC(=S)NCc1ccco1,i,i,i,i,?,i
CCOC(=O)COc1ccc(Br)cc1/C=C/c1[nH]c(=O)[nH]c(=O)c1[N+](=O)[O-],i,-63,?,i,?,18µM
CCCN=C1N/C(=C\c2ccco2)C(=O)N1c1ccccc1,?,i,i,?,i,i
CCOC(=O)c1ccc(NC(=O)c2cc3sccc3n2Cc2ccc(Cl)cc2)cc1,21µM,nt,nt,i,18µM,nt
COc1ccc(Nc2nc(-c3c(C)nc4ncccn34)cs2)cc1,0.0092µM,-61,0.0073µM,?,0.0073µM,0.013µM
CCCN(CCC)CC(O)Cn1c2ccccc2c2ccccc21 (configuration not stated),?,-75,i,i,?,i
O=C(CSc1cccc2cccnc12)Nc1ccc(S(=O)(=O)N2CCOCC2)cc1,?,-101,?,i,?,?
Cc1noc(C)c1C(=O)Nc1nc(-c2ccc(F)cc2)cs1,i,i,i,i,i,i
NC(=O)C1(c2nc(COc3ccccc3)nn2-c2ccc3c(c2)OCO3)CC1,nt,nt,nt,i,nt,nt
C=C[C@](C)(O)CCC1C(=C)CC(O)C2C(C)(C)CCCC12C (some centres not stated),?,nt,nt,nt,9.2µM,nt
CCOc1ccc(CN(C(=O)c2nc(SC)ncc2Cl)C2CCS(=O)(=O)C2)cc1 (configuration not stated),i,nt,nt,i,16µM,nt
FC(F)(F)c1ccc(C2[C@H]3CN(Cc4cccnc4)[C@H](c4ccccc4)C34CC2(c2ccccc2)C4)cc1 (some centres not stated),18µM,i,?,i,?,i
Nc1nnc(COc2cccc(C(F)(F)F)c2)s1,i,i,i,i,?,i
